# KKLEB tox: cytotoxicity in KKLEB CF airway cells, primary screen, cytotoxicity control for CF NF-kB inhibitor project, cell-based, uHTS, fluorescence assay plates; KKLEB CF airway cells viability, ATPlite luminescence, overnight; active compounds read low; cells stimulated with P. aeruginosa culture filtrate; activity change (cytotoxicity), % at 5 µM; 360,000 compounds, 0.36% hits; AID 602141, 2011;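 active = corrected activity change at or below -50% at 5 µM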
# EWS-Fli inh: EWS/Fli-driven NR0B1 reporter inhibitors, primary screen, A673 cells, NR0B1 luciferase, luminescence, MLPCN library. viability-normalised. 350,000 compounds, 0.67% hits. inhibition, % at 12.6 µM. AID 651661, 2012;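 active = mean inhibition of at least 50% after viability correction, with every replicate also passing that limit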;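 also: firefly luciferase signal divided by Alamar Blue viability fluorescence both relative to DMSO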
# PAX8 reporter: inhibitors of PAX8-driven TPO luciferase reporter, primary screen, RMG-I cells, single concentration; 360,000 compounds, 1.2% hits; inhibition, % at 12.6 µM; SteadyGlo, 24 h;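 active = mean replicate inhibition at least 60% with every replicate also reaching 60%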;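 also: luciferase light reporting Pax8 driven TPO promoter activity; plate controls were median of neutral control wells for no effect and mitoxantrone controls for full effect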
# Shn3 inh set2: reduction of Shn3 3'UTR firefly luciferase signal, primary screen, Schnurri-3 inhibitor project, cell-based, Clone20 osteoblasts, set 2; inhibition, % at 12.5 µM; 360,000 compounds, 0.52% hits; Clone20 osteoblast Shn3 3'UTR firefly luciferase, 24 h;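 active = mean inhibition of at least 75% with every replicate also reaching 75%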;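 also: 0% = median of neutral control wells and 100% = pilot-screen positive control compound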
# LGR2 inh: inhibitors of bursicon-induced LGR2 CRE-luciferase signal, primary screen, cell-based, HEK293, CRE-luciferase reporter, bursicon stimulation; Drosophila bursicon receptor LGR2 (rickets); inhibition, % at 9.99 µM; bursicon-stimulated, 4 h; AID 720647, 2013; 380,000 compounds, 0.35% hits;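 active = drop in luminescence signal, shown as inhibition above about 50% in the replicate tests, limit read from the data, passing the limit was not always enough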;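 also: agonist challenge used bursicon conditioned medium at about half maximal strength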
# CF NFkB block: inhibitors of PAF-induced NF-kB signaling, primary screen, cell-based, GFP fluorescence, uHTS; 360,000 compounds, 0.86% hits; AID 588850, 2011; KKLEB NF-kB-GFP reporter, GFP fluorescence overnight; inhibition, % at 5 µM;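 active = at least 50% inhibition at 5 µM, scaled per plate between neutral and stimulator controls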;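 also: PAF is a Pseudomonas aeruginosa culture filtrate used as stimulus; plate controls were PAF-stimulated DMSO wells for no effect and unstimulated DMSO wells for full effect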
# * = called active by the depositor; ? = inconclusive; . = no result given; ! = not active in a repeat. The list is not random: actives were taken first. Their share in the collection is about 2%.
SMILES,KKLEB tox,EWS-Fli inh,PAX8 reporter,Shn3 inh set2,LGR2 inh,CF NFkB block
COc1ccc2c3c(n(C)c2c1)[C@@H](CO)N(C(C)=O)CC31CN(Cc2nccs2)C1,.,13,29,.,-14,.
CN(C)C(=O)C[C@H]1CC[C@@H]2[C@H](COC[C@H](O)CN2Cc2ccc(C(F)(F)F)cc2)O1,.,4,20,.,-23,.
CCN1C/C(=C/c2cccc([N+](=O)[O-])c2)C(=O)/C(=C/c2cccc([N+](=O)[O-])c2)C1,-40,.,56,99*,84*,102*
COc1ccc(C(O)c2nc(-c3cccc(F)c3)cs2)cc1 (stereo unspecified),-37,-11,11,82*,.,-5
C[C@H](CO)N1C[C@H](C)[C@H](CN(C)C(=O)CN(C)C)Oc2cc(C#Cc3ccc(F)cc3)ccc2S1(=O)=O,.,58*,.,.,-13,.
COc1cccc2c1C1COC3C4CC(C(=O)O)C(C(C2)N13)N4C (stereo unspecified),-6,72*,.,-10,1,-8
C[C@@H]1CN([C@H](C)CO)C(=O)c2cc(NC(=O)Nc3ccc(C(F)(F)F)cc3)ccc2O[C@@H](C)CCCCO[C@@H]1CN(C)C(=O)NC1CCCCC1,.,2,86*,.,28,.
CC[C@]12c3[nH]c4ccc(Cl)cc4c3CCN1C(=O)[C@@H](CC(=O)NC(C)(C)C)C[C@@H]2C(=O)N1CCN(C(=O)c2ccco2)CC1,10,0,8,-9,-12,8
O=C(NNc1ccccc1)C(=O)NNS(=O)(=O)c1ccc(CCCl)cc1,3,2,-20,86*,8,-2
C(=Cc1c[nH]c2ccccc12)c1nccc2ccccc12,-55*,22,-2,-2,94*,-249
COc1cc(/C=C2/CCC/C(=C\c3cc(O)c(OC)c(Cl)c3)C2=O)cc(Cl)c1O,2,.,81*,45,.,-54
Cc1noc(C)c1NC(=O)Nc1ccc2c(c1)C(=O)N([C@H](C)CO)C[C@@H](C)[C@H](CN(C)S(=O)(=O)c1ccccc1)OCCCC[C@H](C)O2,.,-12,-13,.,-4,.
O=C(CSCC(=O)Nc1ccccc1)N/N=C/c1c(O)ccc2ccccc12,-15,.,.,93*,24,27
Cc1ccc2[nH]c(C(F)(F)F)cc(=O)c2c1,-3,12,-9,-14,16,-8
Cn1c(-c2ccccc2F)cc2onc(-c3ccccc3)c2c1=O,-31,-103,-89,-46,39,-3
C[C@H](CO)N1C[C@H](C)[C@H](CN(C)C(=O)Nc2ccc(F)cc2)Oc2ccc(NC(=O)CCN3CCOCC3)cc2CC1=O,.,-5,17,.,-16,.
COC(=O)[C@]12CCCCC=C1N(Cc1cccc3ccccc13)C(=O)[C@H](CC(=O)N1CCCC1)C2,.,3,3,.,11,.
CC(=O)Nc1ccc(Nc2nc(-c3sc(C)nc3C)cs2)cc1,5,2,-17,8,-12,0
Nc1nc(N)c2cc(CNc3ccc(Cl)c(Cl)c3)ccc2n1,-26,14,26,?,107*,45
COc1cccc2c1C(=O)c1c(O)c3c(c(O)c1C2=O)C[C@](O)(C(C)=O)C[C@H]3O[C@@H]1C[C@@H](N)[C@@H](O)[C@@H](C)O1,16,45,112*,94*,1,65*

# High-throughput results: PubChem, several laboratories
